DAX1 inh-1: inhibitors of human orphan nuclear receptor DAX1 (NR0B1); HEK293 Gal4-DAX1 luciferase reporter, luminescence; P51843; inhibition, % at 6.75 µM; AID 504766; 340,000 compounds, 0.99% hits;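 active = inhibition above the mean over all tested compounds plus 3 SD, cut at about 4.2% in these data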;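 also: inhibition shows as a rise in luminescence from relieved DAX1 repression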
DAX1 inh-2: blocks DAX1 repression of SF-1 activated StAR promoter; AID 652010; HEK293T StAR-luciferase reporter, SF-1/DAX-1 repression relief; 370,000 compounds, 1.1% hits; inhibition, % at 6.8 µM;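 active = inhibition above the mean over all tested compounds plus 3 SD, cut at about 3.6% in these data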;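 also: higher inhibition means more luminescence from relief of DAX-1 repression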
hgDAF12 agonist: agonists of H. glycines DAF-12 nuclear receptor; HEK293 GAL4-hgDAF12 UAS-luciferase reporter, agonist luminescence; normalized to butyrate control; activation, % at 6.8 µM; 370,000 compounds, 1.8% hits; AID 687014;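 active = activation above a cutoff set at the mean of all screened compounds plus 3 SD, cut at about 10% in these data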
hcDAF-12 act: activators of H. contortus DAF-12 nuclear receptor. HEK293 hcDAF-12 lit1-tk-luc reporter, luminescence; 0% DMSO, 100% Δ7-dafachronic acid. activation, % at 6.8 µM. 370,000 compounds, 1.4% hits. AID 652067;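 active = activation above the mean of all tested compounds plus 3 SD, cut at about 5.5% in these data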
ssDAF12 agonist: activators of S. stercoralis DAF-12 nuclear receptor. HEK293 ssDAF-12/GRIP1 lit1-tk-luc reporter, luminescence; % of 3 µM dafachronic acid response. activation, % at 6.8 µM. 370,000 compounds, 1% hits;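 active = activation above the mean over all tested compounds plus 3 SD, cut at about 0.9% in these data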
LXRb hcDAF ctr: activates human LXR-beta, counter-screen for hcDAF-12 agonists | activation, % at 6.8 µM | 3,400 tested, under 10 active | shares compounds with hcDAF-12 act | HEK293 Gal4-LXR tk-luc reporter, luminescence, 24 h; normalized: DMSO 0%, positive control 100% | AID 743027;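 active = mean percent activation of the reporter above a cutoff set as the average over tested compounds plus their standard deviation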
Target sequence (P55055 whole entry, looked up, the tested form may be a part): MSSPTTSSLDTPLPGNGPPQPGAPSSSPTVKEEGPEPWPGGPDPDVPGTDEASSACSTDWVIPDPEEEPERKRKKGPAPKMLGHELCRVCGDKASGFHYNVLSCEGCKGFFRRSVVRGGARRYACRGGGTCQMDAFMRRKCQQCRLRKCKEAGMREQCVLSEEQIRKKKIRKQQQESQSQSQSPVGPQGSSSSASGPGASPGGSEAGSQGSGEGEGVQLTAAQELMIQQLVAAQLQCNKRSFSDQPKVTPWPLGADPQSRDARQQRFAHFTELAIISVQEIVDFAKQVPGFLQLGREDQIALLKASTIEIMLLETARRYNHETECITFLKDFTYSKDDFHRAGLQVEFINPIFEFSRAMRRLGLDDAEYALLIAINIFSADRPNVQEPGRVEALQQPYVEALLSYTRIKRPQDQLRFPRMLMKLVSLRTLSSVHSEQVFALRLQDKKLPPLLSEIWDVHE
hcDAF12 ag: hcDAF-12 agonism, confirmation assay. shares compounds with hcDAF-12 act. HEK293 hcDAF-12 lit1-tk-luc reporter, luminescence; % of Δ7-dafachronic acid response. activation, % at 6.8 µM. 3,400 compounds, 61% hits. AID 743032;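 active = mean activation across triplicate tests above the threshold derived from the earlier primary screen, cut at about 5.5% in these data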
hgDAF12 conf: confirmation of H. glycines DAF-12 agonists; activation, % at 6.8 µM; HEK293 GAL4-hgDAF12 luciferase reporter, agonist mode; percent of butyrate response; 3,300 compounds, 80% hits; shares compounds with hgDAF12 agonist;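 active = mean activation over triplicate wells above the hit cutoff derived from the earlier primary screen, cut at about 11% in these data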
LXR ag 2: activates human LXR-beta, counter-screen for DAF-12 agonists; shares compounds with hgDAF12 agonist; activation, % at 6.8 µM; HEK293 Gal4-LXR luciferase reporter, 24 h; 3,300 tested, under 10 active;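 active = mean activation of the triplicate above a set limit carried over from the primary screen, none filed active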
Numbers stand for hits; i = inactive; nt = not tested or not shown. Shown are actives, neighbours in structure and some others; about 4.1% of the full set was active somewhere.

SMILES	DAX1 inh-1	DAX1 inh-2	hgDAF12 agonist	hcDAF-12 act	ssDAF12 agonist	LXRb hcDAF ctr	hcDAF12 ag	hgDAF12 conf	LXR ag 2
O=S1(=O)c2ccc(N3CCSCC3)cc2Oc2ccccc2CN1Cc1cn(Cc2cccc(C(F)(F)F)c2)nn1	nt	i	i	i	i	nt	nt	nt	nt
O=C(CNS(=O)(=O)c1ccc(Br)s1)N1CCN(c2ccccn2)CC1	nt	i	i	i	i	nt	nt	nt	nt
Cc1cc(-c2ccc(N3CCOCC3)cc2)nc2ccccc12	i	i	20	15	0.9	i	7.9	14	i
CC(C)c1ccc2nc(NC(=O)C3CC3)sc2c1	i	i	22	7.0	i	i	i	17	i
CC(C)(C)c1ccc2c(c1)C(=O)c1ccccc1C2=O	i	4.4	20	11	i	i	i	13	i
O=C(NC(=S)Nc1ccc(F)cc1)c1ccc2c(c1)OCCO2	i	3.7	17	i	i	nt	nt	11	i
CC1C(=O)CC(c2ccccc2)NC1c1ccccc1 (stereo not given)	i	i	i	i	i	nt	nt	nt	nt
O=C(NC1CCCCN(Cc2cccc(F)c2)C1=O)c1cccc(F)c1 (stereo not given)	nt	i	i	i	i	nt	nt	nt	nt
Cc1nc(NC(=O)/C=C/c2ccc(F)cc2)sc1C(=O)N(C)C	i	i	i	i	i	nt	nt	nt	nt
O=C(Nc1cccc([N+](=O)[O-])c1)NC1CCCCN(Cc2cccc(Cl)c2)C1=O (stereo not given)	nt	i	i	i	i	nt	nt	nt	nt
Oc1ccc(-c2csc(-c3c[nH]c4ccccc34)n2)c(O)c1	i	i	14	8.3	2.7	i	9.2	17	i
CSc1ccc(NC(=O)Nc2cc(C)ccn2)cc1	i	i	19	7.0	0.9	i	9.5	18	i
CCC(=O)NC(=S)Nc1ccc(-c2nc3ccc(C)cc3s2)cc1	i	i	17	i	i	nt	nt	13	i
COc1cc(/C=C2\SC(=S)N(Nc3ccccc3)C2=O)ccc1O	i	i	14	i	i	nt	nt	15	i
S=C(Nc1ccc(I)cc1)OC1CCC12CCC(c1ccccc1)CC2 (stereo not given)	nt	i	i	i	i	nt	nt	nt	nt
COC(=O)[C@]12C[C@H](CC(=O)N3CCOCC3)C(=O)N(Cc3cccc4ccccc34)C1=C[C@H](C(C)C)O[C@@H]2C1CC1	nt	i	i	i	i	nt	nt	nt	nt
COC(=O)[C@H]1C[C@@]2(n3ccc4ccccc43)c3ccccc3N(S(=O)(=O)c3ccccc3)[C@H]2N1C(=O)CNC1CCCCC1	nt	i	i	i	i	nt	nt	nt	nt
C(=N/Nc1nccs1)/c1cccnc1	i	i	i	i	i	nt	nt	nt	nt
Fc1ccccc1N1CCN(c2cnc3ccccc3n2)CC1	i	i	19	6.6	i	i	i	17	i
CCNC1CCS(=O)(=O)C1 (stereo not given)	i	i	i	i	i	nt	nt	nt	nt
CC(C)CC(=O)Nc1ccc2nn(-c3ccccc3)nc2c1	i	i	14	i	i	nt	nt	16	i
Cc1onc(-c2ccccc2)c1C(=O)NCC1CCN(C(=O)C(=O)c2cccs2)CC1	nt	i	i	i	i	nt	nt	nt	nt
Cc1cc(O)c(NC(=O)c2cccc([N+](=O)[O-])c2)cc1C	i	i	17	7.0	2.5	i	9.2	11	i
O=C1C=CC(=Nc2cccc3c2C(=O)c2ccccc2-3)O1	i	nt	nt	nt	nt	nt	nt	nt	nt
COc1ccc(CC(=O)N/N=C/C=C/c2ccc3c(c2)OCO3)cc1OC	nt	i	i	i	i	nt	nt	nt	nt
Brc1ccc(-c2noc(-c3ccccn3)n2)o1	i	i	20	10	1.4	i	7.8	21	i
Cc1sc(NC(=O)c2ccc(Br)s2)c(C(N)=O)c1C	i	i	19	8.8	i	i	12	18	i

Screening results as filed in PubChem.
